For this assay, the system named is MDA-MB-468 breast. As to the kind of experiment: NCI-60 one-dose screen, 48 h (100 = growth as untreated, 0 = no growth, -100 = all killed). The note with it: 10 µM unless noted.

Structures are written as SMILES. “And” between values parts separate entries of the source, which are not always exact repeats. Equal values may be shown once. The panel holds about 83,000 compounds, 20% with a hit somewhere; the sample as a whole holds those more often.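 How to read the values: 0–100, growth inhibition (40 = 60% inhibited); 0, no net growth; -100 to 0, cell death (-40 = 40% of starting cells died; -100 = all dead).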 The source made the active and inactive calls. Rule for the calls: active = growth percent below 10; inactive = the rest.

As for `N/N=C(\C(=N\N)c1ccccc1)c1ccccc1`, the growth is 94% (inactive).

For the molecule `COc1ccc(C(=O)/C=C/c2ccc(OCc3ccc(C)cc3)c(OC)c2)cc1OC`, the growth is 49.9% (inactive).

`N=c1c2c(-c3ccccc3)c(-c3ccccc3)n(Cc3ccccc3)c2ncn1CCCO`: the growth is -0.433% (active).

Take `CC1=CN2C(=NC3=C(CCCC/C3=C\c3ccccc3)C2c2ccccc2)S1` (stereo not given): the growth was 116% (inactive).

In the case of `Cc1cc2nc3c4cc([N+](=O)[O-])cc([N+](=O)[O-])c4n(CCN(C)C)c3nc2cc1C`, the growth is 104% (inactive).

Take `Cn1ccc(=O)nc1`: the growth was 71.1% (inactive).

Take `CCCCCCCCCCCCc1ccc(C(=O)/C=C/C(=O)O)cc1`: the growth was -9.53% (active).

In the case of `CO/N=C(/C)c1ccc(NC(=O)CSc2nnc(-c3ccncc3)n2-c2ccccc2)cc1`, the growth is 50.8% (inactive).

With `N#CC1=C(N)Oc2c(sc3c(F)cccc23)C1c1ccc(Cl)cc1` (stereo not given), the growth is -42.2% (active).

`CN(C)c1ccc(/C=C\C(=O)c2ccccc2)cc1`: the growth was 84.8% (inactive) and 88.3% (inactive) and 83.9% (inactive).

Take `CC12O[C@H](C[C@@H](O)[C@H]1O)n1c3ccccc3c3c4c(c5c6ccccc6n2c5c31)C(=O)N(CCCN)C4=O`: the growth was 17.1% (inactive).

As to `CCCCCC#CC(=O)O`, the growth is 108% (inactive).

Consider `O=C(N/N=C/c1ccc(Cl)cc1)c1ccc(C(F)(F)F)nc1Nc1cccc(C(F)(F)F)c1`, for which the growth is 16.7% (inactive).

For the molecule `Cc1nc2ncc(-c3ccc4ncnc(NCc5ccccc5)c4c3)cc2[nH]1`, the growth was 11.1% (inactive).

For `CC(Nc1ncnc2ccc(-c3cnc4cnccn34)cc12)c1ccccc1` (stereo not given), the growth is -21% (active).

As for `COCCNC(C(=O)c1ccccc1)c1ccccc1` (stereo not given), the growth was 90.8% (inactive).

As to `CC(C)CCNCC(C)(C)O`, the growth was 112% (inactive).

Consider `C=CC(=O)N1CCC=C(c2cc3c(N[C@H](C)c4ccccc4)ncnc3[nH]2)C1`, for which the growth is 9.58% (active).

`O=C1O[C@H]([C@H](O)CO)C(O)=C1O`: the growth was 90% (inactive).

Regarding `C/C(=N\NC(=O)c1ccncc1)c1ccc(N)cc1`, the growth was 97.1% (inactive).

As to `O=C(Nc1ccc(OCc2nnc(-c3ccccc3)o2)c(F)c1)Nc1ccc(Cl)c(C(F)(F)F)c1`, the growth is 1.01% (active).

On to `CN1CCN(CCNc2nccc(-c3c(-c4cccc(O)c4)nc4sccn34)n2)S1(=O)=O`, for which the growth is 79.4% (inactive).

As for `CCCCCCCOc1cccc(/C=C2\N=C3SCCCN3C2=O)c1`, the growth is 89.2% (inactive).

Consider `CCCCCCCCNC(C)C(O)c1ccc(SC(C)C)cc1` (stereo not given), for which the growth is 17.6% (inactive).

Take `CC(C)c1ccc(-c2cnc3nonc3n2)cc1`: the growth is 21% (inactive).

In the case of `Oc1ccc(C(c2ccc(O)cc2)C(Cl)(Cl)Cl)cc1`, the growth is 90% (inactive).

As for `CCCCCn1sc(=O)n(Cc2ccc(CNC(=O)C(C)c3ccc(CC(C)C)cc3)cc2)c1=O` (stereo not given), the growth was 106% (inactive) and -81% (active).

`Nc1nc2c(c(-c3nc(N)nc4c3CCc3ccccc3-4)n1)CCc1ccccc1-2`: the growth was 112% (inactive).

With `CC(=O)Nc1ccc(Sc2ccc([N+](=O)[O-])o2)cc1`, the growth is 4.76% (active).

Consider `FC(F)(F)Oc1ccc2nc3nc4ccc[nH]c4cc3c2c1`, for which the growth is -25.5% (active).

Consider `Cc1c(C(=O)NCCC(=O)NO)sc2ncnc(Nc3ccc(F)c(Cl)c3)c12`, for which the growth was 103% (inactive).

Regarding `CC(C)c1cc(N=O)cc(C(C)C)c1O`, the growth is 81.8% (inactive).

Take `CCCCn1cnc2c(=O)[nH]cnc21`: the growth was 104% (inactive).

With `COc1cc(NC(=O)Nc2cnc(Nc3ccc(N4CCOCC4)cc3)nc2Oc2cccc(OC)c2)cc(OC)c1`, the growth was 29.9% (inactive).

For the molecule `CC(C)=CCC[C@](C)(O)[C@H]1CC[C@]2(C)[C@@H]1CC[C@@H]1[C@@]3(C)C/C(=C/c4cccc([N+](=O)[O-])c4)C(=O)C(C)(C)[C@@H]3CC[C@]12C`, the growth is 84.3% (inactive).

Turning to `COC(=O)c1c(C)c2n(c1C)C(=O)C(c1ccccc1)=C2`, the growth is 39.1% (inactive).

With `CNC(=O)c1ccccc1Nc1nc(Nc2ccc3c(c2OC)CCC[C@H](N2CCN(CCO)CC2)C3)ncc1Cl`, the growth was -52.8% (active).

As to `COc1ccc(C2(Cl)c3ccccc3N(c3ccccc3)c3ccccc32)cc1`, the growth was -32.7% (active).

With `COc1ccc(C2CC(c3ccc(Nc4nc(NCCO)nc(N5CCOCC5)n4)cc3)=Nc3c(N)nc(N)nc3N2)cc1` (stereo not given), the growth was 90.3% (inactive).

For `Nc1[nH][nH]c(=O)c1N=Nc1ccccc1`, the growth is 105% (inactive) and 98.5% (inactive).

These data come from PubChem BioAssay (NCI).
